From PubChem BioAssay
Active and inactive are the calls of the source.

What was measured:
[1] = small molecules captured by biotinylated probe aFSTL3 – biochemical, small-molecule microarray, fluorescence 635/667, stem cell growth factor project, primary screen (AID 1064); details: higher = more signal;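 further: measures binding of the biotinylated anti-FSTL3 antibody to printed compounds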
[2] = binders from COS7 lysate, DM2A8 probe, primary screen, torsin A project, cell lysate, small-molecule microarray, fluorescence 635/667 (AID 1065); details: higher = more signal, COS7 lysate expressing mutant human TOR1A
[3] = small molecules captured by biotinylated probe aFGF2 – biochemical, small-molecule microarray, fluorescence 635/667, stem cell growth factor project, primary screen (AID 1067); details: higher = more signal;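 further: measures binding of biotinylated aFGF2 protein to printed compounds on slides; z-score merges feature fluorescence and signal-to-noise across triplicate slides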
[4] = small molecules captured by biotinylated probe aFGF10 – biochemical, small-molecule microarray, fluorescence 635/667, stem cell growth factor project, primary screen (AID 1071); details: higher = more signal;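 further: score merges 667 nm spot intensity and signal to noise from triplicate slides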
[5] = molecular target: Neurogenic locus notch homolog protein 2 (Homo sapiens) (UniProt Q04721); experiment: small molecules binding Notch2 protein – biochemical, small-molecule microarray, 635 nm fluorescence, stem cell growth factors, primary screen (AID 1073); details: higher = more signal
[6] = molecular target: Pro-neuregulin-1, membrane-bound isoform (Homo sapiens) (UniProt Q02297); experiment: small molecules binding neuregulin-1 protein – biochemical, small-molecule microarray, fluorescence 635/667, psychiatric disease protein project, primary screen (AID 1075); details: NRG1 binding, 635 nm fluorescence, higher = more signal;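 further: score combines 667 nm spot fluorescence with signal to noise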
[7] = test system: Neuregulin-1 EGF-like domain; experiment: small molecules binding NRG1 EGF domain – biochemical, small-molecule microarray, 635 nm fluorescence, primary screen (AID 1081); details: higher = more signal;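 further: binding of the protein to compounds printed on small-molecule microarray slides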
[8] = FRG1 expression reporter modulators in myotubes – cell-based, C2C12 myotubes, firefly/Renilla luciferase, luminescence, FRG1 inhibition for FSHD, primary screen (AID 1084); details: FRG1 promoter luciferase, higher = more signal, called active from +8 up or from −8 down
[9] = small molecules captured by biotinylated probe aFST – biochemical, small-molecule microarray, fluorescence 635/667, stem cell growth factor project, primary screen (AID 1086); details: higher = more signal;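 further: score merges 667 nm fluorescence with signal-to-noise of each printed compound spot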
[10] = binders of probe aHhip on microarray, primary screen, stem cell growth factor project, biochemical, small-molecule microarray, fluorescence 635/667 (AID 1087); details: higher = more signal;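 further: score merges spot fluorescence at 667nm with spot signal to noise ratio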
[11] = test system: PRMT1 (protein arginine N-methyltransferase 1); experiment: small molecules binding arginine methyltransferase PRMT1 – biochemical, small-molecule microarray, 635 nm fluorescence, primary screen (AID 1088); details: higher = more signal;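 further: binding of Prmt1 protein to compounds spotted on small-molecule microarray slides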
[12] = growth effects on S. cerevisiae YJM789 – YJM789 clinical isolate, OD600, 24 h, basal, primary screen (AID 1089); details: higher = more signal, called active from +8 up or from −8 down;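 further: growth of clinical yeast isolate S. cerevisiae YJM 789 seeded 1000 cells per well; test concentration not given here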
[13] = S. pombe growth modifiers, basal conditions – strain 972, OD600, 24 h, no modulator, primary screen (AID 1090);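 further: basal condition with compound alone and no growth modifier present; test concentration not given here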; details: S. pombe 972 growth, higher = more signal, called active from +8 up or from −8 down
[14] = budding yeast growth modifiers under rapamycin – strain BY4716, OD600, 96 h, primary screen (AID 1091); further: test concentration not given here; details: S. cerevisiae BY4716 + rapamycin, higher = more signal, called active from +8 up or from −8 down
[15] = molecular target: Torsin-1A-interacting protein 2 (Homo sapiens) (UniProt Q8NFQ8); experiment: small molecules binding lysate-expressed LULL1 – cell lysate, human LULL1 lysate, 635/667 nm fluorescence, primary screen (AID 1092); details: small-molecule microarray, hLULL1 lysate binding, 635 nm fluorescence; higher = more signal;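 further: probe is lysate of COS7 cells overexpressing human LULL1; score merges per-feature 667 nm fluorescence with signal-to-noise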
[16] = optical density change of DRC41 E. coli – strain DRC41, OD650, 24 h, E. coli filamentation project, primary screen (AID 1093);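 further: MC1000 strain lacking acrAB efflux and sulA so SOS filamentation is blocked; test concentration not given here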; details: E. coli DRC41 growth, higher = more signal, called active from +8 up or from −8 down
[17] = probe aLefty2 binding to arrayed compounds – biochemical, biotinylated probe, 635/667 nm fluorescence, primary screen (AID 1094); details: small-molecule microarray, higher = more signal;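 further: score merges spot fluorescence near 667 nm with spot signal-to-noise ratio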
[18] = test system: Noggin (protein binding on small-molecule microarray); experiment: small molecules binding Noggin protein – biochemical, 635/667 nm fluorescence, primary screen (AID 1095); details: 635 nm fluorescence, higher = more signal;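 further: score merges 667 nm feature fluorescence with signal to noise over triplicate slides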
[19] = molecular target: Neurogenic locus notch homolog protein 3 (Homo sapiens) (UniProt Q9UM47); experiment: small molecules binding NOTCH3 protein – biochemical, 635/667 nm fluorescence, primary screen (AID 1096); details: small-molecule microarray, 635 nm fluorescence, higher = more signal
[20] = probe aEGFR binding to arrayed compounds – biochemical, biotinylated probe, 635/667 nm fluorescence, primary screen (AID 1097); details: small-molecule microarray, higher = more signal;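 further: probe is a biotinylated anti-EGFR antibody binding compounds printed on slides; score combines fluorescence near 667 nm and signal to noise of each spot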

Sequence of Pro-neuregulin-1, membrane-bound isoform (Homo sapiens) (Q02297 whole entry, looked up, the tested form may be a part, canonical isoform): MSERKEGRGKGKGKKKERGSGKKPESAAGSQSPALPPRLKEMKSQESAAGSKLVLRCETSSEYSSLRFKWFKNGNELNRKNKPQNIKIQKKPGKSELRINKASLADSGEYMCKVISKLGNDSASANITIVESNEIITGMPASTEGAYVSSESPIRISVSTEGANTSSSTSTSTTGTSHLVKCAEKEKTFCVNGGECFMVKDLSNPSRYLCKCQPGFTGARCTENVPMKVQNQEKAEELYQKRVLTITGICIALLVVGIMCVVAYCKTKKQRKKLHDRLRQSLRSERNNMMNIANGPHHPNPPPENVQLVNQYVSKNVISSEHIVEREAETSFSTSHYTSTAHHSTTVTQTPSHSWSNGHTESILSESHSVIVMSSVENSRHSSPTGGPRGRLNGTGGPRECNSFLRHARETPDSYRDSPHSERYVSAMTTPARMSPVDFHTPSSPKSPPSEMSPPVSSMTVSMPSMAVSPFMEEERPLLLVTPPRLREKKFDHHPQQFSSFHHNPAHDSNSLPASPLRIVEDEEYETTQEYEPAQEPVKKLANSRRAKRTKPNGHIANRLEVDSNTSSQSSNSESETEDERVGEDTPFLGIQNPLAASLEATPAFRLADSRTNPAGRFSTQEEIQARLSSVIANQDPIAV
Sequence of Neurogenic locus notch homolog protein 2 (Homo sapiens) (Q04721 whole entry, looked up, canonical isoform): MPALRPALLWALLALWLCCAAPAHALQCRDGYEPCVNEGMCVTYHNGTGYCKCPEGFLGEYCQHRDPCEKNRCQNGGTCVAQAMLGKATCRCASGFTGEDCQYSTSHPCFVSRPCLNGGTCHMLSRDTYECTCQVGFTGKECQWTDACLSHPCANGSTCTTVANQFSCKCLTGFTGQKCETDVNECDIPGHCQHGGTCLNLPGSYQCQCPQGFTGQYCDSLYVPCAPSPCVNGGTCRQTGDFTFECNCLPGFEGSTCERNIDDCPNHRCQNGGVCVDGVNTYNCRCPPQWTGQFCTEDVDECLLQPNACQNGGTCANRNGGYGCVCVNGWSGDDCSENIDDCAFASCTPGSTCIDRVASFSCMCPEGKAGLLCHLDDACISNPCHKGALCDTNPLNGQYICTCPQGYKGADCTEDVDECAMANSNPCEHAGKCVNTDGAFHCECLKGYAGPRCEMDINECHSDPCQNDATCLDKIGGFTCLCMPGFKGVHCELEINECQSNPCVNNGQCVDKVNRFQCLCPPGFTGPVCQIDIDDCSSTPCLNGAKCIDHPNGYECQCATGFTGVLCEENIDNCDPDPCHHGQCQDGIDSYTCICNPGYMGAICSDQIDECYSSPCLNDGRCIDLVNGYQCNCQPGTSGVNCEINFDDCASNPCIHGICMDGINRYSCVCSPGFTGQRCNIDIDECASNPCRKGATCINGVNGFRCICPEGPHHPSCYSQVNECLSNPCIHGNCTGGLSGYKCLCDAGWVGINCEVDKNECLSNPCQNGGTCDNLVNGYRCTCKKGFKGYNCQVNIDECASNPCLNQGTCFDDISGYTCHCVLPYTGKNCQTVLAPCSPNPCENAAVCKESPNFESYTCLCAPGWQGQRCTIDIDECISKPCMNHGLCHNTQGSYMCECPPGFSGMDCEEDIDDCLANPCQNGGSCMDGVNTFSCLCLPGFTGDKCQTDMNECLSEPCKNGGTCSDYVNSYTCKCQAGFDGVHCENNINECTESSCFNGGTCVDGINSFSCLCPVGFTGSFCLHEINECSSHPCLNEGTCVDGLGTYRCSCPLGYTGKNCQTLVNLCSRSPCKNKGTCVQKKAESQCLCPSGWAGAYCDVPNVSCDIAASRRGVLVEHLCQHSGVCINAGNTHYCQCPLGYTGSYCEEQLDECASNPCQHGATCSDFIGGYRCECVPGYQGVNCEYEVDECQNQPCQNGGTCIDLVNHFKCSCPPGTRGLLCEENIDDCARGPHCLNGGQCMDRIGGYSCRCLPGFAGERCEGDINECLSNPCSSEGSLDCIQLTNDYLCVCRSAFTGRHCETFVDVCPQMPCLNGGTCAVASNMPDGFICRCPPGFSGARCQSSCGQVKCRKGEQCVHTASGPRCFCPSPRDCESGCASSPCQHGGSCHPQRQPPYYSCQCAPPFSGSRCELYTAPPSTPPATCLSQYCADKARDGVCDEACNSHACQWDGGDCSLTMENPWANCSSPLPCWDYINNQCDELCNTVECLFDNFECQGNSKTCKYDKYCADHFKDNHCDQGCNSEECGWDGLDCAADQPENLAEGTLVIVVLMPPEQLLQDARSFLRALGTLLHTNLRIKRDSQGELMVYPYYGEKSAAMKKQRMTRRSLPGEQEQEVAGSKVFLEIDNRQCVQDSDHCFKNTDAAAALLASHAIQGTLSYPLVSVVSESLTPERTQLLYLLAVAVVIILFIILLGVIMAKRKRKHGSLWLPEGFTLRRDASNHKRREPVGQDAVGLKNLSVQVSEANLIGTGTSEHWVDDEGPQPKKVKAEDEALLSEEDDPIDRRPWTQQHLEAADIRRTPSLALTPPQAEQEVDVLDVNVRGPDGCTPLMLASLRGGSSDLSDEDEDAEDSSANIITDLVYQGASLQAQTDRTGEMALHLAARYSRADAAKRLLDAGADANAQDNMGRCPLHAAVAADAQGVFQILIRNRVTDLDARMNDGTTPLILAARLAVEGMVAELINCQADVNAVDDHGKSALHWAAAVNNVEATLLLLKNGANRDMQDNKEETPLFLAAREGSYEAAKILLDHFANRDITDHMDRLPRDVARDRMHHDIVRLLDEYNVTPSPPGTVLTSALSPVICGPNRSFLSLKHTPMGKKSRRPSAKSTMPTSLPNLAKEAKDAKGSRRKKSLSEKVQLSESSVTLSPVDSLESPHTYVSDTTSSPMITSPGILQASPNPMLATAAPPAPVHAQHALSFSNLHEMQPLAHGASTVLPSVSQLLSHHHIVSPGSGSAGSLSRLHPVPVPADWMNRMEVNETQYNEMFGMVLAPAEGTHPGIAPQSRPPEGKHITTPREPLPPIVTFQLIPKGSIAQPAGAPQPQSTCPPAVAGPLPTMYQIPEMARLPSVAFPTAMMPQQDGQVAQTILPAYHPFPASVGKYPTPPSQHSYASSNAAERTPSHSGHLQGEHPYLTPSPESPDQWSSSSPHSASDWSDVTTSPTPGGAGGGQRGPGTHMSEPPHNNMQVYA
Sequence of Torsin-1A-interacting protein 2 (Homo sapiens) (Q8NFQ8 whole entry, looked up): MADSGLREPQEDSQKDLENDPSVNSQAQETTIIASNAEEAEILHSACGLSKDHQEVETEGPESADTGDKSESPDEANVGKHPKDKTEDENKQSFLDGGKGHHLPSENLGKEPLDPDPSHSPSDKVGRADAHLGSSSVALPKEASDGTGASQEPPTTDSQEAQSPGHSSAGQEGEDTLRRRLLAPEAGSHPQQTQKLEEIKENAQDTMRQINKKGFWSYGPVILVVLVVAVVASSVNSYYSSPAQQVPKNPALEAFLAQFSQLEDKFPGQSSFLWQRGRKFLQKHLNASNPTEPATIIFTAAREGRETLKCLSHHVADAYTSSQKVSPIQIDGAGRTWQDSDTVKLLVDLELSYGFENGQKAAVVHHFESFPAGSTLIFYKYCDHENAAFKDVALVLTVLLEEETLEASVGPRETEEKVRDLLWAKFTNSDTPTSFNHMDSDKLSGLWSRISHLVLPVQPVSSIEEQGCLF

Row | Compound | composite z-score [1] | composite z-score [2] | composite z-score [3] | composite z-score [4] | composite z-score [5] | composite z-score [6] | composite z-score [7] | z-score [8] | composite z-score [9] | composite z-score [10] | composite z-score [11] | z-score [12] | z-score [13] | z-score [14] | composite z-score [15] | z-score [16] | composite z-score [17] | composite z-score [18] | composite z-score [19] | composite z-score [20]
1 | CC(C)NC(=O)[C@@]1(C)c2ccccc2C(=O)N(C(C)C)[C@H]1c1ccc(CO)cc1 | -0.0225 | -0.953 | -0.153 | -0.564 | -0.792 | 0.493 | -0.643 | -0.639 (inactive) | -0.242 | -0.252 | 1.45 | -0.501 (inactive) | -1.63 (inactive) | -0.471 (inactive) | 3.47 | -0.297 (inactive) | -0.0466 | -0.781 | 0.165 | -0.227
2 | C[C@]1(C(=O)NC2CC2)c2ccccc2C(=O)N(Cc2ccc(OC(F)(F)F)cc2)[C@H]1c1ccc(CO)cc1 | 0.652 | 0.179 | -0.0642 | -0.366 | -1.02 | -0.47 | 0.745 | -1.68 (inactive) | 0.0221 | -0.111 | -0.613 | -0.352 (inactive) | -0.0814 (inactive) | -0.439 (inactive) | 1.77 | 0.735 (inactive) | -0.128 | -0.221 | -0.943 | -0.169
3 | CN1C(=O)C2C=CC(C(O)Cc3ccccc3)N(N(c3ccccc3)c3ccccc3)C2C1=O (stereo not given) | 0.135 | 0.147 | 0.0295 | 0.837 | 0.602 | 0.503 | 1.11 | 0.357 (inactive) | 0.654 | 0.107 | 0.795 | -0.179 (inactive) | 0.759 (inactive) | 1.11 (inactive) | 2.22 | -1.39 (inactive) | 0.107 | 0.218 | 0.839 | -0.137
4 | COC(=O)[C@@]1(Cc2ccccc2)[C@H]2c3cc(C(=O)N4CCCC4)n(Cc4cc(F)cc5c4OCOC5)c3C[C@H]2CN1C(=O)c1ccccc1 | 0.752 | -0.234 | 0.356 | 0.762 | 1.73 | 1.1 | 1.22 | -0.223 (inactive) | 0.929 | -0.0905 | -0.149 | 1.33 (inactive) | 1.17 (inactive) | 0.509 (inactive) | 3.29 | -0.542 (inactive) | 0.331 | -0.584 | 0.924 | 0.115
5 | CC(C)CNC(=O)[C@@]1(c2ccc([N+](=O)[O-])cc2)CC(=O)N(C2CCCCC2)[C@@H]1c1ccc(CO)cc1I | 0.0706 | 0.148 | -0.0728 | -0.186 | 0.421 | 1.14 | 0.734 | -0.35 (inactive) | -0.126 | -0.335 | 0.935 | -0.579 (inactive) | 0.279 (inactive) | -0.143 (inactive) | 1.98 | -0.602 (inactive) | -0.0512 | 0.193 | 0.636 | -0.096
6 | COC(=O)[C@H](Cc1ccccc1)N1CC(/C=C/C2CC2)=C[C@@H]1[C@@H](O)Cc1ccccc1 | -0.549 | 0.0784 | -0.0093 | 1.23 | 1.38 | 0.947 | 1.11 | -1.09 (inactive) | 0.707 | 0.177 | 1.46 | 0.107 (inactive) | -3.04 (inactive) | 0.423 (inactive) | 1.66 | 0.559 (inactive) | 0.0166 | 0.685 | 0.9 | 0.009
7 | COCCOC(=O)N1C(=O)[C@@]2(c3cc(C#CC4(O)CCCCCC4)ccc31)[C@H](C(N)=O)[C@H]1C(=O)O[C@H](c3ccccc3)[C@H](c3ccccc3)N1[C@@H]2c1ccccc1OCCO | 0.591 | 1.71 | 0.121 | 0.859 | 1.25 | 0.735 | 1.3 | 0.129 (inactive) | 0.239 | 0.141 | 1.54 | 1.53 (inactive) | -0.0153 (inactive) | 4.1 (inactive) | 2.49 | 0.58 (inactive) | -0.484 | 1.09 | 1.08 | 0.445
8 | CN(C)CCCN1C(=O)[C@@]2(c3ccc([N+](=O)[O-])cc3)CC(=O)N(CC34CC5CC(CC(C5)C3)C4)[C@@H]2c2ccc(CO)cc21 | -0.106 | -0.429 | -0.0276 | 0.0318 | -0.346 | 0.742 | 0.72 | 0.0832 (inactive) | 0.0267 | 0.0024 | 1.54 | 0.296 (inactive) | -0.505 (inactive) | -1.06 (inactive) | 3.29 | 0.304 (inactive) | -0.116 | -0.378 | 0.214 | -0.12
9 | C=C(CCCC)/C(=C/C[C@@H](OC(C)=O)c1ccc(CO)o1)c1cc(C(=O)OC)ccc1OC | -0.557 | 0.273 | -0.0985 | 0.866 | 0.621 | 1.01 | 1.28 | -0.129 (inactive) | 0.435 | 0.0826 | 1.57 | 0.562 (inactive) | -0.911 (inactive) | 0.28 (inactive) | 2.75 | -0.12 (inactive) | -0.134 | 1.44 | 1.06 | 0.021
